Source: article PMC5540273 (PLoS ONE, 2017)
Like-named read-outs stand apart in the source and are kept apart here.

Experiments:
[1] = tested on: JAK1(JH2domain-pseudokinase); details: concentration: 1 μM, replicates: in singlicate; n = 1
[2] = tested on: JAK2(JH1domain-catalytic); details: concentration: 1 μM, replicates: in singlicate; n = 1
[3] = tested on: JAK3(JH1domain-catalytic); details: concentration: 1 μM, replicates: in singlicate; n = 1
JNK1 = tested on: T1, JNK1; details: concentration: 1 μM, replicates: in singlicate; n = 1
T1 construct: gene MAPK8

JNK2 = tested on: T2, JNK2; details: concentration: 1 μM, replicates: in singlicate; n = 1
T2 construct: gene MAPK9

JNK3 = tested on: T3, JNK3; details: concentration: 1 μM, replicates: in singlicate; n = 1
T3 construct: gene MAPK10

KIT-autoinhibited = details: concentration: 1 μM, replicates: in singlicate; n = 1
KIT = details: concentration: 1 μM, replicates: in singlicate; n = 1
LATS1 = details: concentration: 1 μM, replicates: in singlicate; n = 1
LATS2 = details: concentration: 1 μM, replicates: in singlicate; n = 1
LCK = details: concentration: 1 μM, replicates: in singlicate; n = 1
LIMK1 = details: concentration: 1 μM, replicates: in singlicate; n = 1
LIMK2 = details: concentration: 1 μM, replicates: in singlicate; n = 1
LKB1 = tested on: T4, LKB1; details: concentration: 1 μM, replicates: in singlicate; n = 1
T4 construct: gene STK11

LOK = tested on: T5, LOK; details: concentration: 1 μM, replicates: in singlicate; n = 1
T5 construct: gene STK10

LRRK2 = details: concentration: 1 μM, replicates: in singlicate; n = 1
LTK = details: n = 1
LYN = details: concentration: 1 μM, replicates: in singlicate; n = 1
LZK = tested on: T6, LZK; details: concentration: 1 μM, replicates: in singlicate; n = 1
T6 construct: gene MAP3K13

MAK = details: concentration: 1 μM, replicates: in singlicate; n = 1
[4] = concentration: 1 μM, replicates: in singlicate
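Further: KINOMEscan kinase panel screen.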

CCn1cnc2c(NCc3ccccc3)ncnc21 [SKF-96418]
%Inh [1]: 24%
%Inh [2]: 40%
%Inh [3]: 5%
%Inh (JNK1): 11%
%Inh (JNK2): 0%
%Inh (JNK3): 0%
%Inh (KIT-autoinhibited): 9%
%Inh (KIT): 0%
%Inh (LATS1): 0%
%Inh (LATS2): 0%
%Inh (LCK): 0%
%Inh (LIMK1): 0%
%Inh (LIMK2): 0%
%Inh (LKB1): 25%
%Inh (LOK): 5%
%Inh (LRRK2): 0%
%Inh (LTK; [4]): 0%
%Inh (LYN): 0%
%Inh (LZK): 34%
%Inh (MAK): 0%

Cn1cc(-c2cnc(N)c3c(-c4ccc5c(c4)CCN5C(=O)Cc4ccccc4)csc23)cn1 [GSK2593074]
%Inh [1]: 0%
%Inh [2]: 26%
%Inh [3]: 0%
%Inh (JNK1): 13%
%Inh (JNK2): 0%
%Inh (JNK3): 0%
%Inh (KIT-autoinhibited): 32%
%Inh (KIT): 100%
%Inh (LATS1): 1%
%Inh (LATS2): 23%
%Inh (LCK): 93.8%
%Inh (LIMK1): 49%
%Inh (LIMK2): 55%
%Inh (LKB1): 0%
%Inh (LOK): 98.9%
%Inh (LRRK2): 3%
%Inh (LTK; 1 µM): 0%
%Inh (LYN): 65%
%Inh (LZK): 0%
%Inh (MAK): 0%

CN(C)CCOc1ccc(-c2cc(-c3ccc(Cl)c(O)c3)c(-c3ccncc3)[nH]2)cc1.Cl.Cl [SB-684387]
%Inh [1]: 23%
%Inh [2]: 33%
%Inh [3]: 10%
%Inh (JNK1): 3%
%Inh (JNK2): 34%
%Inh (JNK3): 36%
%Inh (KIT-autoinhibited): 2%
%Inh (KIT): 5%
%Inh (LATS1): 0%
%Inh (LATS2): 30%
%Inh (LCK): 86%
%Inh (LIMK1): 13%
%Inh (LIMK2): 11%
%Inh (LKB1): 20%
%Inh (LOK): 84%
%Inh (LRRK2): 17%
%Inh (LTK; [4]): 0%
%Inh (LYN): 28%
%Inh (LZK): 41%
%Inh (MAK): 41%

Nc1ncnc2scc(-c3ccc(NC(=O)Cc4cc(F)ccc4F)cc3)c12.O=C(O)C(F)(F)F [SB-731254-M]
%Inh [1]: 49%
%Inh [2]: 27%
%Inh [3]: 0%
%Inh (JNK1): 35%
%Inh (JNK2): 19%
%Inh (JNK3): 18%
%Inh (KIT-autoinhibited): 87%
%Inh (KIT): 100%
%Inh (LATS1): 13%
%Inh (LATS2): 36%
%Inh (LCK): 54%
%Inh (LIMK1): 55%
%Inh (LIMK2): 96%
%Inh (LKB1): 29%
%Inh (LOK): 81%
%Inh (LRRK2): 0%
%Inh (LTK; [4]): 71%
%Inh (LYN): 16%
%Inh (LZK): 0%
%Inh (MAK): 20%

Nc1cccc(-c2ccc3c(N)n[nH]c3c2)c1 [GSK2193613]
%Inh [1]: 12%
%Inh [2]: 8%
%Inh [3]: 0%
%Inh (JNK1): 18%
%Inh (JNK2): 13%
%Inh (JNK3): 3%
%Inh (KIT-autoinhibited): 83%
%Inh (KIT): 23%
%Inh (LATS1): 0%
%Inh (LATS2): 27%
%Inh (LCK): 9%
%Inh (LIMK1): 0%
%Inh (LIMK2): 12%
%Inh (LKB1): 12%
%Inh (LOK): 0%
%Inh (LRRK2): 0%
%Inh (LTK; [4]): 0%
%Inh (LYN): 0%
%Inh (LZK): 0%
%Inh (MAK): 18%

COc1ccc(NC(=O)c2ccoc2)cc1-c1ccc(C(=O)NCC2CC2)cc1 [GW810437]
%Inh [1]: 0%
%Inh [2]: 47%
%Inh [3]: 0%
%Inh (JNK1): 23%
%Inh (JNK2): 23%
%Inh (JNK3): 11%
%Inh (KIT-autoinhibited): 17%
%Inh (KIT): 0%
%Inh (LATS1): 12%
%Inh (LATS2): 0%
%Inh (LCK): 0%
%Inh (LIMK1): 2%
%Inh (LIMK2): 0%
%Inh (LKB1): 52%
%Inh (LOK): 28%
%Inh (LRRK2): 20%
%Inh (LTK; [4]): 16%
%Inh (LYN): 0%
%Inh (LZK): 19%
%Inh (MAK): 13%

CCn1c(-c2nonc2N)nc2c(-c3ccccc3)ncc(OCCCN)c21.O=C(O)C(F)(F)F.O=C(O)C(F)(F)F [GSK260205]
%Inh [1]: 71%
%Inh [2]: 3%
%Inh [3]: 0%
%Inh (JNK1): 26%
%Inh (JNK2): 85%
%Inh (JNK3): 85%
%Inh (KIT-autoinhibited): 0%
%Inh (KIT): 41%
%Inh (LATS1): 100%
%Inh (LATS2): 93.8%
%Inh (LCK): 29%
%Inh (LIMK1): 1%
%Inh (LIMK2): 0%
%Inh (LKB1): 0%
%Inh (LOK): 98.7%
%Inh (LRRK2): 28%
%Inh (LTK; [4]): 0%
%Inh (LYN): 0%
%Inh (LZK): 0%
%Inh (MAK): 0%

O=C(Nc1n[nH]c2cc(-c3cccs3)ccc12)C1CC1 [SB-731284]
%Inh [1]: 22%
%Inh [2]: 40%
%Inh [3]: 0%
%Inh (JNK1): 57%
%Inh (JNK2): 33%
%Inh (JNK3): 48%
%Inh (KIT-autoinhibited): 39%
%Inh (KIT): 58%
%Inh (LATS1): 0%
%Inh (LATS2): 5%
%Inh (LCK): 0%
%Inh (LIMK1): 6%
%Inh (LIMK2): 0%
%Inh (LKB1): 10%
%Inh (LOK): 17%
%Inh (LRRK2): 0%
%Inh (LTK; [4]): 0%
%Inh (LYN): 0%
%Inh (LZK): 0%
%Inh (MAK): 0%

COC(=O)Nc1nc2cc(Oc3ccc(NC(=O)Nc4cccc(SC)c4)cc3)ccc2[nH]1.Cl [GW697999]
%Inh [1]: 0%
%Inh [2]: 0%
%Inh [3]: 0%
%Inh (JNK1): 16%
%Inh (JNK2): 16%
%Inh (JNK3): 0%
%Inh (KIT-autoinhibited): 50%
%Inh (KIT): 99.9%
%Inh (LATS1): 43%
%Inh (LATS2): 0%
%Inh (LCK): 68%
%Inh (LIMK1): 0%
%Inh (LIMK2): 4%
%Inh (LKB1): 17%
%Inh (LOK): 99.4%
%Inh (LRRK2): 18%
%Inh (LTK; [4]): 0%
%Inh (LYN): 24%
%Inh (LZK): 23%
%Inh (MAK): 14%

O=C1NC(=O)C(c2ccccc2Cl)=C1Nc1cccc(Cl)c1 [SB-342409]
%Inh [1]: 0%
%Inh [2]: 24%
%Inh [3]: 65%
%Inh (JNK1): 19%
%Inh (JNK2): 12%
%Inh (JNK3): 3%
%Inh (KIT-autoinhibited): 0%
%Inh (KIT): 0%
%Inh (LATS1): 0%
%Inh (LATS2): 0%
%Inh (LCK): 1%
%Inh (LIMK1): 20%
%Inh (LIMK2): 89%
%Inh (LKB1): 0%
%Inh (LOK): 5%
%Inh (LRRK2): 2%
%Inh (LTK; [4]): 0%
%Inh (LYN): 0%
%Inh (LZK): 0%
%Inh (MAK): 12%
